This note sets out measurements from PubChem BioAssay.

Values joined by “and” are separate entries in the source; they are usually repeats but may differ in a detail not shown here. Identical values can stand only once. Active and inactive are the calls of the source.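 How the source made its calls, unless noted: active means compounds whose cell count with miR-34 switched on is under 0.7 times the count with it off; inactive means the rest.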

Experiment [1] is described as follows: stimulators of nuclear beta-catenin in C2C12, primary screen, imaging, WNT3A-conditioned medium, mouse C2C12, NPC library (AID 1117326; in the data active means nuclear beta-catenin stimulation mostly above about 4.2%, no sharp cut-off; inactive means mostly below about 10%). The following applies: stronger effect = higher value.
Experiment [2] can be described thus: stimulators of insulin release from INS-1E, primary screen, cell-based, 5 mM glucose, NPC library (AID 1117329;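 active means compound raises insulin release from rat beta cells at 5 mM glucose, no numeric limit stated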). The following applies: rat INS-1E insulin secretion, at 10 µM, stronger effect = higher value.
The nature of experiment [3]: growth inhibition of GSK3B-pretreated HCT116 cells – cell-based, CellTiter-Glo, 0.2 to 20 µM (AID 1117336;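 active means compounds lowering colon cancer cell viability after pretreatment blocking the GSK3B kinase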). The following applies: HCT116 viability after GSK3B inhibitor, at 20 µM, stronger effect = higher value. (In general: ATP-based viability assays read luminescence as a measure of living cells.)
Experiment [4] is described as follows: inhibition of endothelial tube formation, primary screen, imaging, VEGF stimulated, CD31 staining, tube area, NPC library (AID 1117340;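 active means compound that reduces growth-factor-driven endothelial tube area in a mixed cell culture, no cutoff stated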). Conditions: VEGF-stimulated ADSC/ECFC co-culture, at 10 µM, stronger effect = higher value.
Experiment [5] can be described thus: glucagon-like peptide 1 release enhancers, primary assay, NCI-H716 cell line, NPC library (AID 1117341;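 active means compound raises GLP1 secretion from the human gut endocrine cells, with no numeric limit stated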). Conditions: NCI-H716 cells, at 10 µM, stronger effect = higher value.
A short description of experiment [6]: HCT116 colon cancer cell growth inhibition, primary screen, CellTiter-Glo luminescence, NPC library (AID 1117342;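 active means compounds that lower survival of HCT116 colon cancer cells in the luminescence readout, no numeric limit stated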). The following applies: at 20 µM (top of the series).
A short description of experiment [7]: CellTiter-Glo luminescent readout of SW480 viability loss, NPC library primary (AID 1117343;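 active means compounds that lower viability of the colon cancer cells in the luminescence readout, with no numeric limit stated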). The following applies: CellTiter-Glo luminescence; at 20 µM (top of the series) unless noted.
The nature of experiment [8]: decreased DLD-1 cellular survival, CellTiter-Glo luminescent readout, NPC compound collection, primary HTS (AID 1117346;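 active means compounds that lower survival of DLD-1 colon cancer cells in the luminescence readout, no cutoff given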). Conditions: DLD-1 viability, CellTiter-Glo luminescence; at 20 µM (top of the series).
A short description of experiment [9]: sensitizers of A549 cells to miR-34 induction, primary screen, imaging, A549 dox-inducible miR-34, nuclei and caspase counts (AID 1347080). The following applies: A549 miR-34 inducible, Hoechst nuclei count, 48 h.
Experiment [10] in a line: survival rescue of mitochondrial mutant cells in low glucose, primary screen, MELAS cybrids, Rieske KO mouse fibroblasts, CellTiter-Glo (AID 1508586;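 active means mean z-score across replicates of 1.96 or higher in either the MELAS or the Rieske mutant cell line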;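 further: z relative to plate mean and SD of compound and empty wells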).
A short description of experiment [11]: liver-stage malaria parasite growth inhibition, primary screen, cell-based, HepG2, luciferase luminescence, HepG2 viability (AID 624349; in the data active means parasite load remaining mostly below about 12%, no sharp cut-off; inactive means mostly above about 10%;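 further: 100% = mean of DMSO negative control wells on the same plate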). Conditions: P. berghei liver stage in HepG2, luciferase luminescence, concentration not given here; parasite load remaining: stronger effect = lower value; viability: measured here: HepG2 viability without parasites.
Experiment [12] is described as follows: viability rescue of complex I mutant cybrids, primary screen, cell-based, galactose medium, ATP luminescence (AID 1645843;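 active means z-score of at least 1.8 in each of two replicates, scored against plate mean and spread of sample wells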;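 further: positive z means more ATP and so rescue of galactose-driven cybrid death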). The following applies: complex I mutant cybrid cells, 72 h, stronger effect = higher value.
Experiment [13] deals with NAD(+) hydrolase SARM1 (Homo sapiens) (UniProt Q6SZW1). As to the kind of experiment: SARM1 TIR NADase inhibitors, cell lysate, NAD-Glo luminescence (AID 1508614;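 active means compound whose remaining NAD level is above about 45 nM, limit read from the data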). Conditions: SAM-TIR HEK293T lysate NADase, at 1 µM, stronger effect = higher value.
Sequence of NAD(+) hydrolase SARM1 (Homo sapiens) (Q6SZW1 whole entry, looked up): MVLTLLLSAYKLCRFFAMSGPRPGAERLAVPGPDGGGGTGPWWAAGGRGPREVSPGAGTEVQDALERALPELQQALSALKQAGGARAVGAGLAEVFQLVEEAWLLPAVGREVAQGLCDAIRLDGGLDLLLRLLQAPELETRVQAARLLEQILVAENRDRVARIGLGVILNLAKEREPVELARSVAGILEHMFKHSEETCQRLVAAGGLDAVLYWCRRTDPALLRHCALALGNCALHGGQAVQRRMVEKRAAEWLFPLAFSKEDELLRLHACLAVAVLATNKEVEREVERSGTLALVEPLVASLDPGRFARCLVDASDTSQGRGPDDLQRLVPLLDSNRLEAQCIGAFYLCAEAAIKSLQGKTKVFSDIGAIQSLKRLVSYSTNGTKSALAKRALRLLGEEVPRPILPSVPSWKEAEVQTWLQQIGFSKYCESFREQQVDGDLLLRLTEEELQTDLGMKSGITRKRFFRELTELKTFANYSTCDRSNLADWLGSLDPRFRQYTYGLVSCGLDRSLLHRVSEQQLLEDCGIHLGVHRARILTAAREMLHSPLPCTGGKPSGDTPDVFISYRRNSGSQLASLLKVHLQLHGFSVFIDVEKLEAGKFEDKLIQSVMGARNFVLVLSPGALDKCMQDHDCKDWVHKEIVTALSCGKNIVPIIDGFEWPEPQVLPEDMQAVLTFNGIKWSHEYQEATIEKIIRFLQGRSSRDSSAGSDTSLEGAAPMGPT
The mark [14] stands for this setting: stronger effect = lower value, cell number ratio, induced over uninduced.
Where [15] appears, read: measured here: relative caspase fold change +Dox/-Dox.
[16] abbreviates: measured here: total cells with miR-34 induction, stronger effect = lower value.
[17] abbreviates: measured here: total cells without miR-34 induction.
[18] abbreviates: MELAS cybrid survival, CellTiter-Glo 48 h, stronger effect = higher value.
[19] abbreviates: Rieske KO mouse fibroblast survival, CellTiter-Glo 72 h.

For the compound `Nc1c(CC(=O)O)cccc1C(=O)c1ccccc1`, the nuclear beta-catenin stimulation in [1] (at 10 µM) was 0.8% (inactive); in experiment [1] (stimulation, at 2 µM), 0.5%. Moreover, in experiment [2], the insulin secretion stimulation was -0.2% (inactive). Further, in experiment [3], the viability decrease was -2.3% (inactive). In experiment [4], the tube area decrease was -6.1% (inactive). Moreover, the GLP1 secretion stimulation in [5] is 2.5% (inactive). The inhibition of viability in experiment [6] was 0.4% (inactive). For the same compound, the viability decrease (inhibition) is 0.2% (inactive) in experiment [7] and -11.2% (inactive) in experiment [8]. Besides, the fold change in [9] (setting [14]) is 0.914 (inactive); in experiment [9] (setting [15]) it was 0.966. Further, the results for the cell count in experiment [9] (setting [16]) and in experiment [9] (setting [17]) were 7840 and 8580, respectively. In addition, the z-score in [10] (setting [18]) was -0.237 (inactive); in experiment [10] (setting [19]), -0.172.

Take `O=c1[nH]c2ccccc2n1CCCN1CCN(C(c2ccccc2)c2ccccc2)CC1`: the parasite load remaining in [11] is 29.6% (inactive). In [11], the viability is 106%. In addition, the nuclear beta-catenin stimulation was 2.7% (inactive) in [1] (at 10 µM) and 2% in experiment [1] (stimulation, at 2 µM). Besides, the insulin secretion stimulation in experiment [2] was 1.95% (inactive). For the same compound, the viability decrease in experiment [3] was 72% (active). Besides, the tube area decrease in experiment [4] is 20.5% (inactive). For the same compound, the GLP1 secretion stimulation in [5] is 1.4% (inactive). The inhibition of viability in experiment [6] is 76.3% (active). Besides, the viability decrease (inhibition) is 110% (active) in experiment [7] and 78.8% (active) in experiment [8]. Also, the fold change is 0.906 (inactive) in [9] (setting [14]) and 1.22 in [9] (setting [15]). Also, the cell count in [9] (setting [16]) is 8130; in experiment [9] (setting [17]) it was 8980. Also, the z-score in experiment [10] (setting [18]) is -0.355 (inactive); in [10] (setting [19]), -0.351; in experiment [12], -1.56 (inactive).

Take `C=CCNC(N)=S`: the nuclear beta-catenin stimulation is 5.1% (inactive) in experiment [1] (at 10 µM) and 2.3% in [1] (stimulation, at 2 µM). Besides, the insulin secretion stimulation in [2] is -0.8% (inactive). In addition, the viability decrease in experiment [3] was -2.15% (inactive). Moreover, in experiment [4], the tube area decrease is -31.3% (inactive). In addition, the GLP1 secretion stimulation in experiment [5] was -0.3% (inactive). For the same compound, in experiment [6], the inhibition of viability is -19.1% (inactive). Moreover, the viability decrease (inhibition) in experiment [7] was 23.8% (active); in experiment [8], -4.7% (inactive). In addition, the fold change in experiment [9] (setting [14]) is 0.867 (inactive) and 0.831 (inactive); in experiment [9] (setting [15]) it was 1.24 and 0.686. Also, the cell count in experiment [9] (setting [16]) was 7540 and 8140; in experiment [9] (setting [17]), 8690 and 9790. The z-score was -0.239 (inactive) in [10] (setting [18]) and -0.148 in experiment [10] (setting [19]). The remaining NAD in experiment [13] is 10 nM (inactive).

As for `COc1cc(C)c(C=CC(C)=CC=CC(C)=CC(=O)O)c(C)c1C`, the nuclear beta-catenin stimulation in [1] (at 10 µM) is 1% (inactive); in [1] (stimulation, at 2 µM), 1.9%. Further, the insulin secretion stimulation in experiment [2] is 2.8% (inactive). The viability decrease in experiment [3] was 61.5% (active). The tube area decrease in experiment [4] was 45.4% (active). Further, the GLP1 secretion stimulation in experiment [5] was -3.9% (inactive). Also, the inhibition of viability in [6] is 52.1% (active). Further, the viability decrease (inhibition) is 70.9% (active) in [7] and 78.6% (active) in experiment [8]. Further, the results for the fold change in [9] (setting [14]) and in experiment [9] (setting [15]) were 0.847 (inactive) and 1.06, respectively. In addition, the cell count was determined as 6840 in experiment [9] (setting [16]) and 8080 in experiment [9] (setting [17]). Also, the z-score in experiment [10] (setting [18]) was -0.108 (inactive); in [10] (setting [19]), 0.793.

`CC(=O)[C@H]1CC[C@H]2[C@@H]3C=CC4=CC(=O)CC[C@@]4(C)[C@@H]3CC[C@]12C`: in experiment [11], the parasite load remaining is 84.3% (inactive). Further, the viability in experiment [11] came out at 94.2%. Besides, the nuclear beta-catenin stimulation is 4.5% (inactive) in experiment [1] (at 10 µM) and 1.5% in experiment [1] (stimulation, at 2 µM). The insulin secretion stimulation in [2] was -1.8% (inactive). Besides, the viability decrease in experiment [3] is 6.3% (inactive). Besides, the tube area decrease in [4] is 4.8% (inactive). Besides, in [5], the GLP1 secretion stimulation is 3.1% (inactive). Moreover, the inhibition of viability in experiment [6] was 14.9% (inactive). The viability decrease (inhibition) in [7] is 64.2% (active); in experiment [8], 5.4% (inactive). For the same compound, the fold change in experiment [9] (setting [14]) is 0.855 (inactive); in experiment [9] (setting [15]) it was 1.43. Also, the cell count in experiment [9] (setting [16]) was determined as 8320; in [9] (setting [17]), 9730. Moreover, the z-score was 0.367 (inactive) in [10] (setting [18]) and 0.105 in [10] (setting [19]). Moreover, the remaining NAD in experiment [13] is 10 nM (inactive).

For the compound `COc1ccc(C=CC(=O)Nc2ccccc2C(=O)O)cc1OC`, the nuclear beta-catenin stimulation in [1] (at 10 µM) is -1.3% (inactive); in experiment [1] (stimulation, at 2 µM), 2.1%. Further, in experiment [2], the insulin secretion stimulation is 0.9% (inactive). The viability decrease in experiment [3] was 4.3% (inactive). Moreover, the tube area decrease in [4] is -1.3% (inactive). In [5], the GLP1 secretion stimulation was -5.7% (inactive). Moreover, in [6], the inhibition of viability was -5.8% (inactive). For the same compound, the viability decrease (inhibition) in experiment [7] was 4.8% (inactive); in experiment [8], -29.2% (inactive). The fold change is 0.906 (inactive) and 0.975 (inactive) in experiment [9] (setting [14]); 1.48 and 0.856 in [9] (setting [15]). In addition, the cell count was 9440 and 8000 in experiment [9] (setting [16]); 10400 and 8210 in [9] (setting [17]). The results for the z-score in experiment [10] (setting [18]), in experiment [10] (setting [19]) and in [12] were -0.386 (inactive), 0.573 and 0.955 (inactive), respectively.

Regarding `O=C(O)COC(=O)Cc1ccccc1Nc1c(Cl)cccc1Cl`, the parasite load remaining in [11] is 25.9% (inactive) and 102% (inactive) and 21.3% (inactive). In addition, the viability in experiment [11] was 47% and 92.7% and 77%. The nuclear beta-catenin stimulation in experiment [1] (at 10 µM) is 1.1% (inactive); in experiment [1] (stimulation, at 2 µM), -1%. In addition, the insulin secretion stimulation in [2] is 3.2% (inactive). For the same compound, the viability decrease in experiment [3] was 30.7% (inactive). In addition, in [4], the tube area decrease was -0.5% (inactive). Further, the GLP1 secretion stimulation in experiment [5] was 1% (inactive). For the same compound, the inhibition of viability in experiment [6] was 26% (inactive). Besides, the viability decrease (inhibition) in experiment [7] was 83.7% (active); in [8], 20.5% (inactive). Moreover, the fold change in experiment [9] (setting [14]) is 0.899 (inactive) and 0.88 (inactive); in [9] (setting [15]), 1.19 and 1.2. The cell count in experiment [9] (setting [16]) is 8790 and 10000; in [9] (setting [17]), 9770 and 11400. The z-score in experiment [10] (setting [18]) is -0.0312 (inactive) and 0.298 (inactive); in [10] (setting [19]), -0.0287 and -0.406; in experiment [12], 0.67 (inactive). In experiment [13], the remaining NAD is 10 nM (inactive).

By viability is commonly meant a read-out of living cells in per cent, often relative to untreated cells.
